Bioassay records (PubChem BioAssay)
E coli growth-1: E. coli growth inhibition, primary screen, OD600; AID 1053175, 2014; OD600 absorbance (concentration not given with the values); actives 0.21% (n = 330,000); Escherichia coli growth, 23 h; hits give low values;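 active = OD600 absorbance below the run mean of sample wells minus 3.6 SD, in any replicate, cut at about 0.56 in these data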
phage Ecoli inh: growth loss of phage-infected E. coli, primary screen, RecBCD inhibitor project, absorbance, with phage, HTS; AID 651602, 2012; actives 0.26% (n = 360,000); inhibition, % at 11.9 µM; in the data active = inhibition above about 11%
Tat transport: E. coli Tat export inhibitors, primary screen, MC4100, TorA-mCherry reporter, fluorescence, single point | actives 0.036% (n = 340,000) | inhibition, % at 10 µM;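 active = mean replicate inhibition at least 50% and at least half of replicates individually reaching 50%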;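 also: exported cargo escapes ClpAP degradation while cytoplasmic cargo is degraded and loses fluorescence; 0% = median of neutral control wells and 100% = median of NaSCN control wells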
AddAB inh: growth inhibition of E. coli expressing H. pylori AddAB, primary screen, AddAB inhibitor project, absorbance. inhibition, % at 11.9 µM. actives 0.29% (n = 330,000). AID 435030, 2010; in the data active = inhibition above about 12%;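 also: 0% = vehicle wells of infected cells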
E coli growth-2: E. coli V3065 growth inhibition, primary screen, counter-screen for AddAB inhibitor project, absorbance, OD600. inhibition, % at 11.9 µM. 18 h. actives 0.27% (n = 330,000);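 active = inhibition above the campaign's mean inhibition across all tested compounds plus 3 SD, cut at about 9.9% in these data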;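 also: uninfected addAB+ strain grown without phage in ampicillin broth; 0% = DMSO wells and 100% = ciprofloxacin 0.95 µg/ml wells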
RecBCD conf: growth loss of phage-infected RecBCD+ E. coli, confirmation, RecBCD inhibitor project, absorbance, E. coli V66, T4 gene 2 phage; actives 45% (n = 890); shares compounds with phage Ecoli inh; AID 651982, 2013; E. coli V66 + T4 2- phage, growth OD; inhibition, % at 11.9 µM;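 active = mean inhibition over triplicates exceeding the hit threshold derived in the original primary screen, cut at about 11% in these data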
Ecoli viability: E. coli viability inhibition, counter-screen for RecBCD inhibitor project, absorbance, high throughput; absorbance (OD) growth; inhibition, % at 11.9 µM; actives 29% (n = 890); shares compounds with phage Ecoli inh; in the data active = inhibition above about 20%;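 also: E. coli strain V66 grown with compound alone and no phage infection; 0% = bacteria with DMSO vehicle only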
AddAB counter: growth loss of phage-infected AddAB-carrying E. coli, confirmation, counter-screen for RecBCD inhibitor project, absorbance, E. coli V3065, T4 phage. shares compounds with phage Ecoli inh. E. coli expressing H. pylori AddAB + T4 phage, OD growth; gene 2 mutant T4, recBCD-deleted host. inhibition, % at 11.9 µM. actives 45% (n = 890). AID 651984, 2013;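 active = mean inhibition above the solvent-only control wells' mean plus 3 SD, cut at about 22% in these data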;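 also: higher means less bacterial growth from phage killing when AddAB is blocked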
Starred values were filed as active, the others as inactive; nt = not tested or not shown. Rows were chosen to be rich in hits. Some 0.51% of all compounds tested hit in one or more screens of this group.

SMILES	E coli growth-1	phage Ecoli inh	Tat transport	AddAB inh	E coli growth-2	RecBCD conf	Ecoli viability	AddAB counter
O=[N+]([O-])c1cc2c(ccc3occc32)o1	nt	101*	nt	nt	nt	102*	103*	102*
O=C(CSc1ccc(-c2ccccn2)nn1)c1ccc([N+](=O)[O-])cc1	0.66	12*	-4	7	5	-1	0	5
O=c1c(O)cccc2cc(O)c(O)c(O)c12	0.63	14*	53*	11	11*	8	9	10
O=C(NNC(=O)c1cc2ccccc2cc1O)NC1CCCCC1	0.73	13*	2	nt	nt	9	9	5
CC(=O)OCC1=C(C(=O)O)N2C(=O)C(NC(=O)C(C)Cn3nc(C)c(Cl)c3C)C2SC1 (stereo not given)	0.64	2	4	-1	0	nt	nt	nt
C#CCOCCOCCOCCNc1nc(N2CCOCC2)nc(N2CCN(C(=O)C(CCCCN)n3cc(CCC(=O)O)nn3)CC2)n1 (stereo not given)	0.64	nt	nt	nt	nt	nt	nt	nt
FC(F)Sc1ccc(NC(=S)NC2CCCCC2)cc1	0.64	12*	0	10	7	4	6	5
OCCNc1nc(Nc2ccccc2)nc2ccccc12	0.67	-1	-6	-3	-2	nt	nt	nt
C=CCn1c(=O)c(C(=O)NCCc2ccccc2)c(O)c2ccccc21	0.65	13*	7	10	13*	6	10	8
CON=C(C(=O)NC1C(=O)N2C(C(=O)O)=C(CSc3nc(=O)c(=O)[nH]n3C)CSC12)c1csc(N)n1 (stereo not given)	nt	102*	-22	nt	nt	102*	103*	103*
Cc1ccc(N2C(=O)Cc3ccccc3C2=O)cc1	0.63	0	3	4	2	nt	nt	nt
CC(=NN1CCN(c2ccccc2)CC1)c1cccs1	0.67	nt	nt	nt	nt	nt	nt	nt
O=C(Cn1c(=O)oc2cc(S(=O)(=O)N3CCCCCC3)ccc21)NC1CCCCCCC1	0.79	2	-15	-2	-1	nt	nt	nt
COc1ccc(S(=O)(=O)N(CCC(N)=O)Cc2ccco2)cc1OC	0.64	98*	19	1	-1	-2	-2	-4
Cc1ccc(Cl)cc1C1=CC(=O)CC(c2ccc(F)cc2)C1 (stereo not given)	0.7	nt	nt	nt	nt	nt	nt	nt
CCOC1OC(C(=O)N2CCN(C)CC2)=CC(C2CC2)C1CCCO (stereo not given)	0.66	nt	nt	nt	nt	nt	nt	nt
Cc1[nH]nc(SCC(=O)Nc2ccc(C#N)cc2)c1[N+](=O)[O-]	nt	10	-8	10	7	nt	nt	nt
COc1ccc(C=Nn2c(-c3n[nH]c4c3CCC4)n[nH]c2=S)c(OC)c1OC	0.62	nt	nt	nt	nt	nt	nt	nt
C=CCCC(Cc1ccc(F)cc1)C(=O)OCC(Cc1c[nH]c2ccccc12)NC(=O)C(CC=C)CC(=O)N(CCO)Cc1ccccc1 (stereo not given)	0.65	nt	nt	nt	nt	nt	nt	nt
CC(=NOC(=O)Nc1ccc(Cl)cc1)c1ccc(F)c(F)c1	0.58	nt	nt	nt	nt	nt	nt	nt
Cc1nnc(SCC2=C(C(=O)O)N3C(=O)C(NC(=O)Cc4ccccc4)C3SC2)s1 (stereo not given)	0.6	2	8	2	-1	nt	nt	nt
CC(=O)NCCCc1nc2ccccc2n1Cc1ccccc1F	0.65	22*	1	3	1	-2	-1	-1
O=C1C=C(c2cccc3c2Oc2ccccc2S3)CC(c2ccc(Cl)cc2)C1 (stereo not given)	0.77	nt	nt	nt	nt	nt	nt	nt
O=c1ccc2ccccc2c2ccccc12	nt	0	nt	nt	nt	nt	nt	nt
CCOC(=O)C1C2COc3cc(OC)ccc3C2N2C(=O)N(c3ccc(Cl)cc3)C(=O)[C@@]12C (stereo not given in full)	0.54	nt	nt	nt	nt	nt	nt	nt
SMILES	E coli growth-1	phage Ecoli inh	Tat transport	AddAB inh	E coli growth-2	RecBCD conf	Ecoli viability	AddAB counter
Cn1nnnc1SCc1ccc(F)cc1	0.66	20*	-1	1	-1	0	0	-1
O=C(CCCc1ccccc1)NCc1cn2ccsc2n1	0.73	96*	6	-4	1	-2	-1	4
O=C(Nc1ccc(F)cc1)Nc1csc2ccccc12	0.58	13*	nt	7	3	3	5	-2
CO/N=C(\C(=O)N[C@@H]1C(=O)N2C(C(=O)O)=C(COC(N)=O)CS[C@H]12)c1ccco1	nt	63*	1	-3	0	93*	98*	81*
COC(=O)c1ccc(CN2C(C(=O)OC)C[C@@]3(O)C(O)C(O)C(O)CC23)cc1 (stereo not given in full)	0.69	nt	nt	nt	nt	nt	nt	nt
Cc1ccc(-c2cnc(C(O)c3cc(C)cc(C)c3)[nH]2)cc1 (stereo not given)	nt	17*	nt	nt	nt	11*	14	14
